PKA-R1A activ = activates the PKA-R1A holoenzyme complex | P00514+P68181 | PKA-R1A dissociation, Cy5-IP20 fluorescence polarization; scaled: DMSO 0%, 113 µM cGMP 100% | activation, % at 11.4 µM | 0.083% of 340,000 active | AID 504707;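 active = percent activation above the mean of all tested compounds plus 3 SD, cut at about 19% in these data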;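 also: higher means more PKAc released from R1A so a rise in polarization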
TMEM16A act = mouse TMEM16A channel activation, primary screen; Q8BHY3; B-score at 10 µM; HEK293 TMEM16A/YFP-H148Q/I152L, iodide quench fluorescence; active compounds read low; 0.3% of 340,000 active;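 active = fluorescence-ratio B-score plate-corrected deviation score at least 3 library SD below zero, with starting fluorescence score within 5 deviations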;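 also: channel opened by trigger with iodide after compound preincubation; score built on the fluorescence ratio of max minus min over baseline; more negative score means more quench and so TMEM16A activation or potentiation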
PKA-R2B act = PKA-R2B complex activation; P22694+P31323; PKA-R2B holoenzyme dissociation, Cy5-IP20 fluorescence polarization; R2B truncated from residue 108, S112A mutant; 0% DMSO only, 100% 113 µM cGMP; activation, % at 11.4 µM; 0.079% of 340,000 active; AID 504700;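 active = activation above a cutoff set at the mean over all compounds plus 3 SD, cut at about 18% in these data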;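 also: higher means more holoenzyme dissociation and a rise in polarization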
TMEM16A inh = mouse TMEM16A channel inhibition, primary screen. HEK293 TMEM16A/YFP iodide influx fluorescence, ionomycin. normalized B-score (activity score, 25-100; higher = stronger inhibition) at 10 µM. 1.2% of 310,000 active. AID 588511. Q8BHY3;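 active = ratio plate-corrected score three or more library SD toward inhibition, starting fluorescence score within five deviations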;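 also: score derived from kinetic fluorescence span divided by baseline fluorescence per well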
CHT block = inhibitors of human choline transporter CHT; B-score at 10 µM; CHT-expressing cells, membrane potential dye, choline response; active compounds read low; AID 488975; 0.86% of 310,000 active;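 active = B-score over 3 SD under the library average, and starting fluorescence ratio not unusually high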;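 also: choline stimulus applied at its EC90 after an EC20 pre-addition; B-score computed on integrated fluorescence ratio after choline addition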
Target sequence (Q9GZV3 whole entry, looked up): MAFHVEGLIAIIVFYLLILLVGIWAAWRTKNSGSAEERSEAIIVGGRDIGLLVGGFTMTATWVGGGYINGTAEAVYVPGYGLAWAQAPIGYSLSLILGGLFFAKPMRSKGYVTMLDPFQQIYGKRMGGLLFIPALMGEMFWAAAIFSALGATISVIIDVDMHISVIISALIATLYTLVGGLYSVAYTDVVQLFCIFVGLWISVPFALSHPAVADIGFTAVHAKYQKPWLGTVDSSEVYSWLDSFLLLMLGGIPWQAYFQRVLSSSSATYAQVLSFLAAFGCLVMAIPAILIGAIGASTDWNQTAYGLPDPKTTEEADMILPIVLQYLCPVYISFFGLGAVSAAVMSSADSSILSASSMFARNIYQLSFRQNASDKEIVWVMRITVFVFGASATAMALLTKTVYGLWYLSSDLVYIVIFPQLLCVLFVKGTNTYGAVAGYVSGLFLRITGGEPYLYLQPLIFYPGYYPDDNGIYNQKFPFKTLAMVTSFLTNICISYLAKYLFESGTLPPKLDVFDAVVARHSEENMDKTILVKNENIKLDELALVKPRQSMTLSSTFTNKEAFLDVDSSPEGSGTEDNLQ
CHT allo act = human CHT allosteric activation; Q9GZV3; CHT-expressing cells, membrane potential dye, choline EC20; active compounds read high; LV-AA mutant CHT in HEK293 cells; B-score at 10 µM; 0.49% of 310,000 active; AID 488977;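 active = initial fluorescence not abnormally high and integrated response B-score, plate-corrected, over 3 SD above library mean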
The depositor's hits bear a star; i = inactive; nt = no result shown. Only some compounds are listed: those with a hit (about 2.5% of all), similar ones and a draw of the others.

SMILES	PKA-R1A activ	TMEM16A act	PKA-R2B act	TMEM16A inh	CHT block	CHT allo act
Cc1cccc(NC(=O)c2cccc(NS(=O)(=O)c3ccc(Cl)cc3)c2)c1	-12.3	i	5.7	100*	i	i
CCN(CC)CCCCCOc1ccccc1OC	-4.2	i	-2.1	25*	i	i
CCSc1cc(C)nc2ncnn12	1.5	-19.4*	-6.1	i	i	i
CCNC(=O)/C(C#N)=C/c1c(N2CCN(c3cccc(Cl)c3)CC2)nc2c(C)cccn2c1=O	-10.2	i	-6.0	i	i	i
Clc1ccc(-c2noc(CSc3nnc(-c4ccncc4)n3-c3ccccc3)n2)cc1	-4.5	i	-15.2	100*	i	i
Cc1c(C(=O)c2no[n+]([O-])c2C(=O)c2cnn(C)c2C)cnn1C	4.4	i	-1.6	i	-5.87*	i
Cc1ccc(Nc2cc(C)nc3ccc(C)cc23)cc1	-0.6	i	-3.4	i	i	i
Cc1cc(=O)n2nc(N3CCC(C(=O)NCc4ccc(Cl)cc4)CC3)sc2n1	-5.9	i	3.7	i	i	i
Cc1csc(NC(=O)CSc2ncnc3c2cnn3-c2ccccc2Cl)n1	7.8	i	-12.4	100*	i	i
Cc1ccc(C2(C)NC(=O)N(CC(=O)NNC(=O)c3ccccc3F)C2=O)cc1 (centres undefined)	-1.8	i	-2.4	nt	nt	nt
COc1cccc(-n2c(C)c(C(C)=O)c(C(C)=O)c2C)c1	1.7	-13.2*	-3.6	i	i	i
Cc1ccc(CNC(=O)Cn2cnc3c(OCc4ccccc4)ncnc32)o1	-1.1	i	1.2	nt	nt	nt
O=C(O)C1CCCC[C@H]1C(=O)Nc1ncc([N+](=O)[O-])s1 (some centres undefined)	2.0	i	-2.0	i	i	i
CCOC(=O)Cc1c(Cl)c2ccccc2[nH]c1=O	-5.6	i	-4.2	i	i	i
CCOc1ccc(S(=O)(=O)N2CCCC(C(=O)Nc3cc(C)cc(C)c3)C2)cc1 (centres undefined)	-9.2	i	-5.2	i	i	i
COc1ccc(C(=O)NC(Cn2ccnc2)C(C)(C)C)cc1OC1CCN(C(C)C)CC1 (centres undefined)	-6.7	i	-2.6	i	-8.71*	i
C[C@H](NC(=O)CCC1CCC(=O)N1)c1ccccc1 (some centres undefined)	-4.1	i	-10.4	i	i	i
CCOC(=O)C1=C(C)NC(C)=C(C(=O)OCC)C1C(=O)OCC(=O)N(C)C	-0.3	i	-4.1	i	i	i
CCOC(=O)/C=c1\s/c(=C\c2ccccc2C)c(=O)n1CC(=O)NCc1ccc2c(c1)OCO2	0.1	i	-2.9	i	i	i
Cc1ccc(NS(=O)(=O)c2ccc(C(=O)N3CCN(c4ncccn4)CC3)cc2)cc1	-2.5	i	-6.8	25*	i	i
CCOC(=O)CN1C2=NCCN2c2ccccc21	-8.8	i	-4.6	i	i	i
COc1ccc([C@H]2CC(=O)C=C(c3ccc(C)c(F)c3)C2)cc1	2.8	i	-11.9	nt	nt	nt
Cc1cc2c(=O)n(Cc3ccco3)c(SCC(=O)c3ccc(Cl)s3)nc2s1	-3.2	i	4.8	25*	i	i
CCC(CC)C(=O)Nc1ccc(C)c(O)c1	-9.8	-9.57*	-5.6	i	i	i
COC(=O)Cc1ccc(NC(=S)NCCCN2CCOCC2)cc1	1.2	i	0.4	i	-6.78*	i
SMILES	PKA-R1A activ	TMEM16A act	PKA-R2B act	TMEM16A inh	CHT block	CHT allo act
CCOC(=O)c1sc(NC(=O)CSc2nc(-c3ccco3)cc(C(F)(F)F)n2)c(C(=O)OCC)c1C	-5.7	-7.66*	-3.4	nt	nt	nt
CCn1c(N)c(C(=O)NC)sc1=S	8.3	i	7.9	100*	i	i
CCN(CC)c1ccc(/C=C2\C(=O)N(c3nnc(C)c(=O)[nH]3)N=C2C)cc1	-9.3	-5.68*	-5.7	i	i	i
CCOC(=O)c1c(NC(=O)CSc2nc3ccccc3s2)sc(C(C)=O)c1C	-11.0	i	-0.8	25*	i	i
Cc1ccc(SCc2nc3ccccc3[nH]2)cc1	7.6	i	0.7	i	i	i
Cc1cc(C)n2nc(CNS(=O)(=O)c3ccc(F)c(C)c3)nc2n1	6.3	i	16.0	i	i	i
CN(C(=O)CSc1nc2ccccc2[nH]1)C1CCS(=O)(=O)C1 (centres undefined)	-11.8	i	-4.6	nt	nt	nt
COc1c(CC=C(C)C)cc(C2CC(=O)c3c(O)cc(O)cc3O2)c(CC=C(C)C)c1O (centres undefined)	nt	nt	nt	100*	i	i
CC(=O)NC1=NC(=O)/C(=C/c2cc(C)n(-c3cccc(C(=O)O)c3)c2C)S1	nt	-6.38*	nt	nt	nt	nt
Nc1nc(N2CCN(C/C=C/c3ccccc3)CC2)nc2ccccc12	10.6	i	3.8	i	-6.76*	i
COc1cccc(NC(=O)c2nc3ncccn3n2)c1	-0.1	-5.4*	-1.9	i	i	i
CCOC(=O)C1CCN(S(=O)(=O)c2c(Cl)ccc3nonc23)CC1	5.3	i	-8.9	i	-5.42*	i
CN(Cc1c(F)cccc1Cl)C(=O)c1ccc(NC(=O)CC2SC(N3CCCC3)=NC2=O)cc1 (centres undefined)	7.1	i	-3.0	i	i	i
Cc1cc(C)nc(NC(N)=NCCc2ccccc2)n1	-1.0	i	0.3	nt	nt	nt
CCN(CC)S(=O)(=O)c1cc([N+](=O)[O-])ccc1NNC(=O)Nc1ccc(Cl)c(Cl)c1	-9.9	i	-14.2	25*	i	i
CCOC(=O)N1CCN(c2cc(N3CCOCC3)c(F)cc2[N+](=O)[O-])CC1	2.4	i	-6.1	i	i	i
CC(=O)c1ccc(S(=O)(=O)N2CCN(C(=O)c3ccc(-n4nc(C)c(Cl)c4C)cc3)CC2)cc1	8.3	i	9.3	nt	nt	nt
